Data on 19 compounds can be found in PubChem BioAssay (EPA / NIEHS).

Results filed as inconclusive are left out. Activity calls are given as the source filed them. Rule for the calls: active = hit-call score of the fitted dose curve at least 0.9, where 1 is the maximum; inconclusive = response in the unintended direction; inactive = score below 0.9.

In experiment [1] the target is rat Adrenergic, Alpha 1, Non-selective Receptor (Adra1), Adra1a (gene 29412) (UniProt P43140). The experiment in a line: NVS_GPCR_rAdra1_NonSelective: NovaScreen (NVS) G Protein-Coupled Receptor Assay for rat Adrenergic, Alpha 1, Non-selective Receptor (Adra1) (AID 2283289). The essentials:
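Chemicals first screened in duplicate at 25 uM, then actives tested in concentration series up to 50 uM. Binding measured as displacement of radioligand from rat forebrain membrane receptors, 1 h, filtration with scintillation readout; DMSO baseline.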

For experiment [2], the target named is guinea pig Serotonin, 5-Hydroxytryptamine Receptor 4 (5HT4), HTR4 (gene 100135548) (UniProt O70528). The experiment in a line: NVS_GPCR_g5HT4: NovaScreen (NVS) G Protein-Coupled Receptor Assay for guinea pig Serotonin, 5-Hydroxytryptamine Receptor 4 (5HT4) (AID 2283294). In outline:
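Compounds first screened in duplicate at 25 uM, actives followed up in concentration series. Binding measured as displacement of specific radioligand from guinea pig striatal membranes, 1 h, filter-based scintillation read-out versus DMSO baseline.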

Experiment [3] addresses rat Adrenergic, Alpha 1A Receptor (Adra1A), Adra1a (gene 29412) (UniProt P43140). In words: NVS_GPCR_rAdra1A: NovaScreen (NVS) G Protein-Coupled Receptor Assay for rat Adrenergic, Alpha 1A Receptor (Adra1A) (AID 2283296). The essentials: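 Filter radiodetection after 1 h competitive binding on CEC-pretreated rat cortical membranes. Duplicate single-point screening at 25 uM; active chemicals retested across concentration series.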

Experiment [4] has as its target rat Adrenergic Receptor, Alpha 2 (Adra2), Non-selective Binding, Adra2a (gene 25083) (UniProt P22909). In words: NVS_GPCR_rAdra2_NonSelective: NovaScreen (NVS) G Protein-Coupled Receptor Assay for rat Adrenergic Receptor, Alpha 2 (Adra2), Non-selective Binding (AID 2283299). The essentials:
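Filter-based scintillation counting of radioligand binding to rat cortical membrane receptors, measured 1.25 hours post-dosing; loss of signal versus DMSO indicates displacement. Initial single-concentration duplicate at 25 uM, then concentration series.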

Experiment [5] concerns the target rat Histamine Receptor (H3), Hrh3 (gene 85268) (UniProt Q9QYN8). In words: NVS_GPCR_rH3: NovaScreen (NVS) G Protein-Coupled Receptor Assay for rat Histamine Receptor (H3) (AID 2283303). The essentials: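 Filter-binding radioligand competition on rat forebrain membranes, 1 h incubation; compounds screened at 25 µM in duplicate and followed in concentration series to 50 µM, loss of bound signal vs DMSO.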

Another experiment addresses Adra2b (gene 24174) (UniProt P19328). In words: NVS_GPCR_rmAdra2B: NovaScreen (NVS) G Protein-Coupled Receptor Assay for hybird cells Adrenergic, Alpha 2B Receptor (Adra2B) (AID 2283306). The essentials: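 Compounds screened first at 25 uM in duplicate, with actives followed up in concentration-response; specific radioligand displacement from hybrid neuroglioma/blastoma cell membrane preparations measured by filter scintillation counting after 1 h, normalized to DMSO.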

Experiment [6] deals with human Opioid Receptor Mu (Opiate Mu), OPRM1 (gene 4988) (UniProt P35372). The experiment in a line: NVS_GPCR_hOpiate_mu: NovaScreen (NVS) G Protein-Coupled Receptor Assay for human Opioid Receptor Mu (Opiate Mu) (AID 2283290).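 Note: hits lower bound tracer signal versus DMSO meaning displacement of the ligand.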 The essentials: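 Primary screen in duplicate at 25 uM, with actives followed in concentration series. CHO-derived receptor membranes, cell-free; bound radioligand read by scintillation counting after filtration at 2.5 h, decrease scored against DMSO.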

Experiment [7] concerns rat Adrenergic, Alpha 1B Receptor (Adra1B), gene 24173. The experiment in a line: NVS_GPCR_rAdra1B: NovaScreen (NVS) G Protein-Coupled Receptor Assay for rat Adrenergic, Alpha 1B Receptor (Adra1B) (AID 2283297). In outline:
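Filter-binding radioligand competition on membranes from rat liver, read after 1 h by scintillation counting. Single-concentration duplicate screen at 25 uM, followed by concentration-response on actives, normalised to DMSO.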

Experiment [8] relates to 5-hydroxytryptamine receptor 2C (pig). In words: NVS_GPCR_p5HT2C: NovaScreen (NVS) G Protein-Coupled Receptor Assay for pig Serotonin, 5-Hydroxytryptamine Receptor 2C (5HT2C) (AID 2283288). In outline:
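Radioligand displacement on membranes from pig choroid plexus, detected by filter scintillation counting after 1 h. Tested first at a single 25 uM in duplicate, then in concentration-response for actives; DMSO served as baseline.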

In experiment [9] the target is rat Gamma-Aminobutyric Acid Type B Receptor (GABBR), Gabbr1 (gene 81657) (UniProt Q9Z0U4). The experiment in a line: NVS_GPCR_rGABBR: NovaScreen (NVS) G Protein-Coupled Receptor Assay for rat Gamma-Aminobutyric Acid Type B Receptor (GABBR) (AID 2283301). The essentials:
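Rat cortical membrane preparation, competitive radioligand binding for 1 h with filtration and scintillation readout. Actives from duplicate single-point 25 uM screening proceeded to concentration series with 50 uM top concentration.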

The target of experiment [10] is rat Serotonin, 5-Hydroxytryptamine Receptor (5HT), Non-Selective Binding, Htr1a (gene 24473) (UniProt P19327). In words: NVS_GPCR_r5HT_NonSelective: NovaScreen (NVS) G Protein-Coupled Receptor Assay for rat Serotonin, 5-Hydroxytryptamine Receptor (5HT), Non-Selective Binding (AID 2283295). In outline:
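Rat cortex membrane preparation incubated 1 h with radioligand and test chemical; bound radioactivity counted after filtration. Screening began in duplicate at 25 uM with concentration-series follow-up; fitting relative to DMSO.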

Experiment [11] has as its target guinea pig Bradykinin Receptor B2 (BK2), BDKRB2 (gene 100135486) (UniProt O70526). In words: NVS_GPCR_gBK2: NovaScreen (NVS) G Protein-Coupled Receptor Assay for guinea pig Bradykinin Receptor B2 (BK2) (AID 2283292). In outline: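 Guinea pig ileum membrane preparation incubated 1 h with radioligand and test chemical; bound counts measured after filtration. Primary duplicate screening at 25 uM, then singleton concentration series with a 50 uM top dose; DMSO as baseline.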

Chain of rat Histamine Receptor (H3), Hrh3 (gene 85268) (Q9QYN8 whole entry, looked up): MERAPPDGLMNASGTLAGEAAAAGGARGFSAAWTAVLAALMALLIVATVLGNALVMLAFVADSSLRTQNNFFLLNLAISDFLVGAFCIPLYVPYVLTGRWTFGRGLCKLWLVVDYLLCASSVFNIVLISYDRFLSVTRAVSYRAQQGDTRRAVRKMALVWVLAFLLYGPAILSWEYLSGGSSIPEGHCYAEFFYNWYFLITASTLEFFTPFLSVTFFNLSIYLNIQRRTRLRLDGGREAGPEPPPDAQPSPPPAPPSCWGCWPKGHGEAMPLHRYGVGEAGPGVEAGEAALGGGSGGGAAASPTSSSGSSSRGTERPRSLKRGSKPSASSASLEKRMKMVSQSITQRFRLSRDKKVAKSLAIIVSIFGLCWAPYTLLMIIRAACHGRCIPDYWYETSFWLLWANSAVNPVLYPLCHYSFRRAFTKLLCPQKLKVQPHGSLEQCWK
Chain of human Opioid Receptor Mu (Opiate Mu), OPRM1 (gene 4988) (P35372 whole entry, looked up): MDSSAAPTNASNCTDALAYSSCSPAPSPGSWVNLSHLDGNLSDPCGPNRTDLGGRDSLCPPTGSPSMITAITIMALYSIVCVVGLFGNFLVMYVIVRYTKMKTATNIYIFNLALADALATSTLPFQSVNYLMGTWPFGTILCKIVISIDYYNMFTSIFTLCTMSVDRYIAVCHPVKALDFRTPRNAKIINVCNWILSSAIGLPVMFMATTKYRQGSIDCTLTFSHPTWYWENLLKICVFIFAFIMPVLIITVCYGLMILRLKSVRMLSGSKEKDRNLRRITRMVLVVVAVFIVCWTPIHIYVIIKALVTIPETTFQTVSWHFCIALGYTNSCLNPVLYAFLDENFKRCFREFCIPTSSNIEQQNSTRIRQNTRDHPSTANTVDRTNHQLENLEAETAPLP
Chain of rat Adrenergic, Alpha 1, Non-selective Receptor (Adra1), Adra1a (gene 29412) (P43140 whole entry, looked up): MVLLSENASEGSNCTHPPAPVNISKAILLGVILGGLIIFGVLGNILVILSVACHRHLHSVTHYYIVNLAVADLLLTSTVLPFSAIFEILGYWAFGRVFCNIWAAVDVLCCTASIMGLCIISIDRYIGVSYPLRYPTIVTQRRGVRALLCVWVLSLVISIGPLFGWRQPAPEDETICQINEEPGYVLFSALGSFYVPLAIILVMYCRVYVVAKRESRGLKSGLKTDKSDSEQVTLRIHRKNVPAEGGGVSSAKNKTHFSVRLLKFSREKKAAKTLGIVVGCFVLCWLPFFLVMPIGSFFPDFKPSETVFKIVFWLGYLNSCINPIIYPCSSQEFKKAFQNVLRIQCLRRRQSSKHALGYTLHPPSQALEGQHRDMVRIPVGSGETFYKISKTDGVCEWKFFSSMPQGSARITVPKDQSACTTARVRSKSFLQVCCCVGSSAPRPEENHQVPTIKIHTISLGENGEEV
Chain of rat Adrenergic, Alpha 1A Receptor (Adra1A), Adra1a (gene 29412) (P43140 whole entry, looked up): as above
Chain of Adra2b (gene 24174) (P19328 whole entry, looked up): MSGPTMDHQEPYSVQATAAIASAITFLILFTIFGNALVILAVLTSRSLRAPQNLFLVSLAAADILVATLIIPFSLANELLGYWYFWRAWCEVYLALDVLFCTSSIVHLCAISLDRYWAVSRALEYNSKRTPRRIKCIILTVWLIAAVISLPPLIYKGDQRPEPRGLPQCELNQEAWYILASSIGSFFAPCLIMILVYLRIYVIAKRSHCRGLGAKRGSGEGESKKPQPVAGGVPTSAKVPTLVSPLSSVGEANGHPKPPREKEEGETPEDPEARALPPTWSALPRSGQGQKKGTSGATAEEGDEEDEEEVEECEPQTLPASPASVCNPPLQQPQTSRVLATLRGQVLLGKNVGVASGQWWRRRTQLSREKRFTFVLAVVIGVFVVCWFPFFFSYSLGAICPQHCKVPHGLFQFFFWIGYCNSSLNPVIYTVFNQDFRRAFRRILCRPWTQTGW
Chain of guinea pig Serotonin, 5-Hydroxytryptamine Receptor 4 (5HT4), HTR4 (gene 100135548) (O70528 whole entry, looked up): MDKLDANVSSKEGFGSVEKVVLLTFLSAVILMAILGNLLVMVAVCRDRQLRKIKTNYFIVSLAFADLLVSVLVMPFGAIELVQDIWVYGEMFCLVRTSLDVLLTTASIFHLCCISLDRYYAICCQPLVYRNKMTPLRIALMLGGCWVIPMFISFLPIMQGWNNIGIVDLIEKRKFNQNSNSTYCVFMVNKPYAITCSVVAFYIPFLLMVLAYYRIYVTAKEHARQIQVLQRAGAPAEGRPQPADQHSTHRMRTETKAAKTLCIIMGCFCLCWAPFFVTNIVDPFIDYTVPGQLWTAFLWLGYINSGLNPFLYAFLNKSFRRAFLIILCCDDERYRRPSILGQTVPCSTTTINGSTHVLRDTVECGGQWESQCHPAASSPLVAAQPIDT
Chain of rat Adrenergic Receptor, Alpha 2 (Adra2), Non-selective Binding, Adra2a (gene 25083) (P22909 whole entry, looked up): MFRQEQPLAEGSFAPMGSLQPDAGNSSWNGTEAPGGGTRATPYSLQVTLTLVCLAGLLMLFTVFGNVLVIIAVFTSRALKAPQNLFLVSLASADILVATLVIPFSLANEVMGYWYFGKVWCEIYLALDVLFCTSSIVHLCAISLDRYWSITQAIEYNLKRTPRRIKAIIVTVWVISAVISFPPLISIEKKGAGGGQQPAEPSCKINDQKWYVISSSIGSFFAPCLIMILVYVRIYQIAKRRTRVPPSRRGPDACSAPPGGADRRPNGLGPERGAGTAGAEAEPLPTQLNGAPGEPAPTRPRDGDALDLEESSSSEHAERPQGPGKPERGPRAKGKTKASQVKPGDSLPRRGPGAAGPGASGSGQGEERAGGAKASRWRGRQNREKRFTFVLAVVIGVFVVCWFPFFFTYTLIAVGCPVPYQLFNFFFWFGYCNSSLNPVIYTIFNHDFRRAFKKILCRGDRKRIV
Chain of rat Gamma-Aminobutyric Acid Type B Receptor (GABBR), Gabbr1 (gene 81657) (Q9Z0U4 whole entry, looked up): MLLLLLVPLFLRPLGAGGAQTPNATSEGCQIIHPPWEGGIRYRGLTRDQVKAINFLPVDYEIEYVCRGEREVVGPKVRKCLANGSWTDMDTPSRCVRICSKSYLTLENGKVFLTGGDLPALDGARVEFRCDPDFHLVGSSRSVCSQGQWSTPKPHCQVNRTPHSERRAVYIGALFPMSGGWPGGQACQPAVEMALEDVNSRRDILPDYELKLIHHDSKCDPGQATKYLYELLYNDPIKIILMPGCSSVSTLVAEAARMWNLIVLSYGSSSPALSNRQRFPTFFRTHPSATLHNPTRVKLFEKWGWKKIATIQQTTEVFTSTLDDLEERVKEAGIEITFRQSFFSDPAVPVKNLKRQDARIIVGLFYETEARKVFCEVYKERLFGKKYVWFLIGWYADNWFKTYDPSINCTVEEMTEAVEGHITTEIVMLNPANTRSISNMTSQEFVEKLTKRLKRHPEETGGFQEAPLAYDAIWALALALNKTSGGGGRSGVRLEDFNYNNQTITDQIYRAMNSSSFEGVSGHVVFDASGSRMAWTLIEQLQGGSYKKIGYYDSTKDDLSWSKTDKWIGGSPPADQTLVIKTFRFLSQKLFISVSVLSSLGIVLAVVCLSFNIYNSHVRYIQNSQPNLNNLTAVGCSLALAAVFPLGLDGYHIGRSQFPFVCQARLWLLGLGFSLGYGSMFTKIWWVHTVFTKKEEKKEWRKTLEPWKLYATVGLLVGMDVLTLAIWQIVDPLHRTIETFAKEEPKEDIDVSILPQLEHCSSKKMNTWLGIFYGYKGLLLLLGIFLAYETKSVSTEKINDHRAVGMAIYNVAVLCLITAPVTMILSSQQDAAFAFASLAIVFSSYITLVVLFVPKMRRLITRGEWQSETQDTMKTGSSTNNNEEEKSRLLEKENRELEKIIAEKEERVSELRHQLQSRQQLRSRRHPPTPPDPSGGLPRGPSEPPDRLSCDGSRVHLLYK
Chain of rat Serotonin, 5-Hydroxytryptamine Receptor (5HT), Non-Selective Binding, Htr1a (gene 24473) (P19327 whole entry, looked up): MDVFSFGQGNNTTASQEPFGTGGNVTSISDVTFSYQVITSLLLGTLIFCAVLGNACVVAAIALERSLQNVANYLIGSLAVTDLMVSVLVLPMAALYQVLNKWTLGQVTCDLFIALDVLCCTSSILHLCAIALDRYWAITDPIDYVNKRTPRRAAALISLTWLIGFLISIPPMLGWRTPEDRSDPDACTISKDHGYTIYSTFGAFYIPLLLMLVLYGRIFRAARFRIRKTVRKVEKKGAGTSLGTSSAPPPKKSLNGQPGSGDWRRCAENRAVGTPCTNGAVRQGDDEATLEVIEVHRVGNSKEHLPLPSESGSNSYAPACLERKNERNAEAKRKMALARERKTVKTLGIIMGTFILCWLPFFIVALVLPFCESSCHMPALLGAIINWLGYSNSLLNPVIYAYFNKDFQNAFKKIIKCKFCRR
Chain of guinea pig Bradykinin Receptor B2 (BK2), BDKRB2 (gene 100135486) (O70526 whole entry, looked up): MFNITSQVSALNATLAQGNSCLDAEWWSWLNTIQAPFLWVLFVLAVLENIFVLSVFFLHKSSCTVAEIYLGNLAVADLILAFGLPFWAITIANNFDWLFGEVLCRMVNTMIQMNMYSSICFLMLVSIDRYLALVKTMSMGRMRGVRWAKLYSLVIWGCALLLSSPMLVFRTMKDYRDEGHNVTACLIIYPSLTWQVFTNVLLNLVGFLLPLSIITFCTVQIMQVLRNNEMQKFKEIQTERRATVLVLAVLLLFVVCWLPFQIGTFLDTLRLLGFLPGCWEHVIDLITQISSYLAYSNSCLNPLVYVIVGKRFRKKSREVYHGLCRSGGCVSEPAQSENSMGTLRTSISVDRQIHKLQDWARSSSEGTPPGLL

In the case of `CCN(C(=O)c1cc(C)cc(OC[C@H](C)Nc2ccncc2)c1)C(C)C`, the AC50 in experiment [1] was 13.4 µM (active); in experiment [2] it was 3.35 µM (active); in experiment [3], 7.54 µM (active); in experiment [4], 4.14 µM (active); in experiment [5], 2.93 µM (active); in the experiment with Adra2b (gene 24174) it was 8.19 µM (active).
In the case of `CC(C)=CCCC(C)CCO` (stereo unspecified), the outcome in experiment [6] was inactive.
`CCCCCCCCCCCCCCCO`: the result in experiment [7] was inactive.
In the case of `CC[C@H]1OC(=O)[C@H](C)[C@@H](O[C@H]2C[C@@](C)(OC)[C@@H](O)[C@H](C)O2)[C@H](C)[C@@H](O[C@@H]2O[C@H](C)C[C@H](N(C)C)[C@H]2O)[C@](C)(O)C[C@@H](C)C(=O)[C@H](C)[C@@H](O)[C@]1(C)O`, the result in experiment [1] was inactive.
As for `Cn1cnc([N+](=O)[O-])c1Sc1ncnc2nc[nH]c12`, the compound was called inactive in [7].
`COc1cccc(-c2ccc(/C=C\CN3CCCCCC3)cc2Cl)c1`: the AC50 in experiment [8] was 11.8 µM (active); in experiment [1], 15.2 µM (active); in [6], 12.3 µM (active); in [2], 12.1 µM (active); in experiment [7], 18.7 µM (active); in [4] it was 2.99 µM (active). For the same compound, the results for the AC50 (in experiment [5]; with Adra2b (gene 24174)) were 10.1 µM (active) and 4.39 µM (active), respectively. Further, the call in experiment [3] was inactive.
Regarding `O=C(CCCCCCCCc1cccnc1)N1CCC(C=C(c2ccccc2)c2ccccc2)CC1`, the AC50 in experiment [6] is 24.7 µM (active).
For `CC(=O)OCCC(C)C`, the call in [4] was inactive.
For the compound `CNCc1ccc(NC(=O)c2c[nH]c3c2C(=O)CCC3)cc1`, the outcome (in [9]; in the experiment with Adra2b (gene 24174)) was inactive.
Consider `CC(C)(O)c1coc(S(=O)(=O)NC(=O)Nc2c3c(cc4c2CCC4)CCC3)c1`, for which the AC50 in experiment [8] was 25 µM (active).
Take `O=C(O)CCN(C1(C(=O)NO)CCCC1)S(=O)(=O)c1ccc(Oc2ccc(F)cc2)cc1`: the result in the experiment with Adra2b (gene 24174) was inactive.
Regarding `CC1(C)C(=O)N(Br)C(=O)N1Br`, in experiment [10], the AC50 is 17.1 µM (active).
Turning to `CCOC(=O)COc1ccc2c(c1)CC(NCC(O)c1cccc(Cl)c1)CC2` (stereo unspecified), the AC50 in [8] was 13.2 µM (active); in [6], 5.18 µM (active); in the experiment with Adra2b (gene 24174) it was 11.2 µM (active). In addition, the compound was classed as inactive in experiment [10].
As for `Cc1ccc(C)c(O)c1`, the call in experiment [1] was inactive.
On to `COC(=O)c1c(Cl)c(Cl)c(C(=O)OC)c(Cl)c1Cl`, for which the call in experiment [8] was inactive.
Consider `COCCOc1cc2cc(C(=O)NC3CCN(C(C)C)CC3)n(CC(=O)Nc3ccc(Cl)cn3)c2cn1`, for which the compound was called inactive in [11]. Also, the AC50 was 14.7 µM (active) in experiment [3], 15.3 µM (active) in [7], 10.1 µM (active) in experiment [4] and 12.6 µM (active) in [5].
As for `CC[C@H]1CC[C@H](NCc2cc3c(cc2OC)[C@H]2C[C@H]2C(=O)N3C)[C@H](c2ccccc2)N1`, the AC50 is 17.5 µM (active) in experiment [1]; 5.7 µM (active) in experiment [6]; 14.2 µM (active) in experiment [2]; 17.2 µM (active) in experiment [7]; 13.3 µM (active) in experiment [4]; 15 µM (active) in [5]. Moreover, in the experiment with Adra2b (gene 24174), the concentration at half-maximal activity (AC50) was 12.3 µM (active). Besides, the outcome in [9] was inactive.
With `Nc1ccc(Nc2ccccc2)cc1`, the AC50 in [1] was 32.3 µM (active); in experiment [2] it was 31.6 µM (active); in experiment [7] it was 40.6 µM (active); in experiment [4] it was 25 µM (active); in experiment [5], 16.9 µM (active).
On to `Fc1ccccc1[C@@H](F)COC1CCC(Nc2ncnc3[nH]ncc23)CC1` (stereo partly specified), for which, in experiment [8], the concentration at half-maximal activity (AC50) is 7.93 µM (active).

Usually AC50 stands for the midpoint of the concentration-response curve, whichever way the signal moves.
